Assay [1] relates to NHEM-hTERT. Description: cell viability relative to DMSO control (fraction of DMSO control); higher = less cytotoxic, active = 0.5 or less. Particulars: 1 µM; 120 h. In short, it runs like this: (§1)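 For 120 h, duplicate wells of 384-well plates held 1 µM of each of 315 approved anti-cancer drugs (TargetMol), spotted acoustically before cells were added in 40 µl per well. Immortalized NHEM-hTERT melanocytes were seeded at 2500/well, and patient-derived Mel-DCC-11 plus its resistant subline Mel-DCC-11-R at 1500/well. The subline was run both without and with 8 µM of its selecting drug, and ATPlite 1step luminescence was read. Viability was normalised to vehicle-treated wells and averaged over the two replicates.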

Assay [2] has as its system Mel-DCC-11-R. In words: cell viability relative to DMSO control (fraction of DMSO control); higher = less cytotoxic, active = 0.8 or less. Conditions: 1 µM, 120 h. In short, it runs like this: as §1

Results on 14 molecules are retold here after the supplement of paper PMC12808144.

Unmarked numbers belong to inactive results.

Regarding `COc1cc2nccc(Oc3ccc(NC(=O)C4(C(=O)Nc5ccc(F)cc5)CC4)cc3)c2cc1OC` [Cabozantinib], the values for the cell viability in assay [1], in assay [2] (vemurafenib co-treatment 0 µM) and in assay [2] (vemurafenib co-treatment 8 µM) were 0.739, 1.1 and 0.427 (active), respectively.
For `CN(C)C/C=C/C(=O)Nc1cc2c(Nc3ccc(F)c(Cl)c3)ncnc2cc1O[C@H]1CCOC1` [Afatinib] the same measures were 1.01, 1.09 and 0.792 (active).
For `CCN1CCN(Cc2ccc(Nc3ncc(F)c(-c4cc(F)c5nc(C)n(C(C)C)c5c4)n3)nc2)CC1` [Abemaciclib] the same measures were 0.921, 1.38 and 0.669 (active).
The matching figures for `CC(=O)O.CC(C)C[C@H](NC(=O)[C@@H](COC(C)(C)C)NC(=O)[C@H](Cc1ccc(O)cc1)NC(=O)[C@H](CO)NC(=O)[C@H](Cc1c[nH]c2ccccc12)NC(=O)[C@H](Cc1cnc[nH]1)NC(=O)[C@@H]1CCC(=O)N1)C(=O)N[C@@H](CCCN=C(N)N)C(=O)N1CCC[C@H]1C(=O)NNC(N)=O` [Goserelin acetate]: 1.07, 0.927 and 1.13.
On to `COc1cc2ncnc(Nc3ccc(F)c(Cl)c3)c2cc1NC(=O)/C=C/CN1CCCCC1` [Dacomitinib], for which the cell viability in assay [1] was 1.03; in assay [2] (vemurafenib co-treatment 0 µM) it was 1.07; in assay [2] (vemurafenib co-treatment 8 µM), 0.911.
Turning to `C1=C/COCc2cc(ccc2OCCN2CCCC2)Nc2nccc(n2)-c2cccc(c2)COC/1` [Pacritinib], the cell viability was 1.04 in assay [1], 1.46 in assay [2] (vemurafenib co-treatment 0 µM) and 1.06 in assay [2] (vemurafenib co-treatment 8 µM).
As to `C[C@@H](CN1CC(=O)NC(=O)C1)N1CC(=O)NC(=O)C1.Cl` [Dexrazoxane HCl], the cell viability in assay [1] is 1.2; in assay [2] (vemurafenib co-treatment 0 µM) it was 1.09; in assay [2] (vemurafenib co-treatment 8 µM), 1.13.
For `Cl.N=C1CCCN1Cc1[nH]c(=O)[nH]c(=O)c1Cl.O=c1[nH]c(=O)n([C@H]2C[C@H](O)[C@@H](CO)O2)cc1C(F)(F)F.O=c1[nH]c(=O)n([C@H]2C[C@H](O)[C@@H](CO)O2)cc1C(F)(F)F` the same measures were 0.967, 1.23 and 1.1.
Consider `Cn1nnc2c(C(N)=O)ncn2c1=O` [Temozolomide], for which the cell viability in assay [1] was 1.01; in assay [2] (vemurafenib co-treatment 0 µM), 0.884; in assay [2] (vemurafenib co-treatment 8 µM), 0.874.
For `CCc1cnn2c(NCc3ccc[n+]([O-])c3)cc(N3CCCC[C@H]3CCO)nc12` [Dinaciclib], the results for the cell viability in assay [1], in assay [2] (vemurafenib co-treatment 0 µM) and in assay [2] (vemurafenib co-treatment 8 µM) were 0.212 (active), 0.062 (active) and 0.0642 (active), respectively.
For `CCc1c2c(nc3ccc(OC(=O)N4CCC(N5CCCCC5)CC4)cc13)-c1cc3c(c(=O)n1C2)COC(=O)[C@]3(O)CC` [Irinotecan] the same measures were 0.894, 0.98 and 0.694 (active).
For `CC(/C=C/C=C(\C)C(=O)O[C@@H]1O[C@H](CO[C@@H]2O[C@H](CO)[C@@H](O)[C@H](O)[C@H]2O)[C@@H](O)[C@H](O)[C@H]1O)=C\C=C\C=C(C)\C=C\C=C(/C)C(=O)O[C@@H]1O[C@H](CO[C@@H]2O[C@H](CO)[C@@H](O)[C@H](O)[C@H]2O)[C@@H](O)[C@H](O)[C@H]1O` [Crocin] the same measures were 1.12, 0.985 and 1.03.
Regarding `O=C(NC(Cc1cc(=O)[nH]c2ccccc12)C(=O)O)c1ccc(Cl)cc1` (configuration not stated) [Rebamipide], the cell viability was 1 in assay [1], 0.995 in assay [2] (vemurafenib co-treatment 0 µM) and 1.24 in assay [2] (vemurafenib co-treatment 8 µM).
For `COC(=O)c1ccc2c(c1)NC(=O)/C2=C(\Nc1ccc(N(C)C(=O)CN2CCN(C)CC2)cc1)c1ccccc1` [Nintedanib] the same measures were 0.909, 1.01 and 0.803.
